Conditions in all cases: 60 µM; 5 days; temperature: 20 °C
Test [1] has as its system Meloidogyne hapla J2. The test can be described thus: proportion of mobile M. hapla J2 relative to DMSO control (fraction of DMSO control); higher = more viable, less nematicidal, active = 0.7 or less. The method, boiled down: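 About 25 M. hapla J2 were placed in each well of a 96-well plate in distilled water, and compound was pinned in to a final 60 µM with 0.6% v/v DMSO. The sealed plates were shaken at 200 rpm at 20 °C for 5 days, after which 2 µL of 1 M NaOH went into each well. Mobility was then scored under the microscope and divided by the mean value from DMSO-only wells on the same plate. Each plate held eight such DMSO wells, and two biological replicates were averaged.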

Test [2] relates to Caenorhabditis elegans dauer (daf-2(e1370)). The test can be described thus: proportion of mobile C. elegans dauer larvae relative to DMSO control (fraction of DMSO control); higher = more viable, less nematicidal, active = 0.63 or less; extreme values may be limits of the assay. In outline: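 Synchronized C. elegans larvae were kept for 48 h at 25 °C on MYOB plates seeded with E. coli OP50 to induce dauer formation, and roughly 20 dauers were transferred into each well of a 96-well plate containing liquid NGM. Compound was pinned in to a final concentration of 60 µM with 0.6% v/v DMSO, and the sealed plates were shaken at 200 rpm for 5 days at 20 °C. The fraction of mobile worms was scored under a dissection microscope against DMSO-only wells and averaged across two biological replicates.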

Test [3] deals with Ditylenchus dipsaci. The experiment in a line: proportion of mobile D. dipsaci (mixed stage) relative to DMSO control (fraction of DMSO control); higher = more viable, less nematicidal, active = 0.86 or less; extreme values may be limits of the assay. The method, boiled down: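 Ditylenchus dipsaci nematodes were cultured on pea plants in Gamborg B-5 agar, then extracted into water through a filter funnel, and roughly 20 worms in distilled water were placed in each well of a 96-well plate. Compound was pinned in to a final concentration of 60 µM (0.6% v/v DMSO), and the sealed plates were shaken at 200 rpm for 5 days at 20 °C. Mobile worms were counted under the microscope after 2 µL of 1 M NaOH was added. Mobility is given relative to DMSO controls as the mean of two biological replicates.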

SMILES strings stand for the structures. Values without a mark were called inactive.

We go through 34 molecules from the supplement of paper PMC11219838.

With `CCOc1cc(-c2nc(-c3ccccc3C)no2)cc(OCC)c1OCC`, the “proportion of mobile M. hapla J2” value in test [1] is 0.821. Besides, in test [2], the “proportion of mobile C. elegans dauer larvae” value was 1. For the same molecule, the “proportion of mobile D. dipsaci” value in test [3] is 1.

Take `c1ccc(CSc2nnc(-c3cccnc3)o2)cc1`: in test [1], the “proportion of mobile M. hapla J2” value was 0.391 (active). Further, the “proportion of mobile C. elegans dauer larvae” value in test [2] is 1. For the same molecule, the “proportion of mobile D. dipsaci” value in test [3] is 1.

For `Clc1cc(Br)ccc1OCc1nc(-c2cccnc2)no1`, the “proportion of mobile M. hapla J2” value in test [1] is 1.04. Moreover, the “proportion of mobile C. elegans dauer larvae” value in test [2] was 1. In addition, the “proportion of mobile D. dipsaci” value in test [3] is 1.

Turning to `COc1ccccc1OCc1nc(-c2cccc(Br)c2)no1`, the “proportion of mobile M. hapla J2” value in test [1] was 0.499 (active). Besides, the “proportion of mobile C. elegans dauer larvae” value in test [2] was 1. The “proportion of mobile D. dipsaci” value in test [3] is 1.

Regarding `Cc1cc(OCc2nc(-c3ccc(NC(=O)c4ccc5c(c4)OCO5)cc3)no2)ccc1Cl`, the “proportion of mobile M. hapla J2” value in test [1] was 0.843. Moreover, the “proportion of mobile C. elegans dauer larvae” value in test [2] is 1. In addition, in test [3], the “proportion of mobile D. dipsaci” value was 1.

Take `Brc1ccc(-c2noc(-c3ccc4c(c3)OCO4)n2)cc1`: in test [1], the “proportion of mobile M. hapla J2” value is 1.03. The “proportion of mobile C. elegans dauer larvae” value in test [2] is 1. Also, in test [3], the “proportion of mobile D. dipsaci” value is 1.

As for `COc1ccc(-c2noc(-c3ccc(C)c(Cl)c3)n2)cc1`, the “proportion of mobile M. hapla J2” value in test [1] was 0.986. Also, the “proportion of mobile C. elegans dauer larvae” value in test [2] is 1. Moreover, the “proportion of mobile D. dipsaci” value in test [3] is 1.

Consider `Fc1ccc(OCc2nc(-c3ccc(Br)cc3)no2)cc1`, for which the “proportion of mobile M. hapla J2” value in test [1] is 0.95. In addition, the “proportion of mobile C. elegans dauer larvae” value in test [2] is 1. Also, the “proportion of mobile D. dipsaci” value in test [3] is 1.

As to `O=C(CSc1nnc(-c2ccco2)o1)Nc1ccc(Br)cc1`, the “proportion of mobile M. hapla J2” value in test [1] was 1.05. The “proportion of mobile C. elegans dauer larvae” value in test [2] was 1. The “proportion of mobile D. dipsaci” value in test [3] was 1.

For `Cc1ccc(OCc2nc(-c3ccccc3)no2)c(Br)c1`, the “proportion of mobile M. hapla J2” value in test [1] was 1.01. The “proportion of mobile C. elegans dauer larvae” value in test [2] is 1. For the same molecule, the “proportion of mobile D. dipsaci” value in test [3] was 1.

Consider `c1cncc(-c2noc(-c3cccc4ccccc34)n2)c1`, for which the “proportion of mobile M. hapla J2” value in test [1] is 1.04. For the same molecule, the “proportion of mobile C. elegans dauer larvae” value in test [2] was 1. Further, in test [3], the “proportion of mobile D. dipsaci” value was 1.

Turning to `CCOC(=O)c1sc(NC(=O)CSc2nnc(-c3ccc(Cl)cc3)o2)c(C#N)c1C`, the “proportion of mobile M. hapla J2” value in test [1] was 0.929. For the same molecule, the “proportion of mobile C. elegans dauer larvae” value in test [2] is 1. Further, the “proportion of mobile D. dipsaci” value in test [3] was 1.

Turning to `CCOC(=O)c1sc(NC(=O)CSc2nnc(-c3ccc(Cl)cc3)o2)c(C(=O)OCC)c1C`, the “proportion of mobile M. hapla J2” value in test [1] was 0.906. In addition, the “proportion of mobile C. elegans dauer larvae” value in test [2] is 1. Also, the “proportion of mobile D. dipsaci” value in test [3] is 1.

On to `Cc1ccc(NC(=O)CSc2nnc(-c3ccccc3)o2)cc1F`, for which, in test [1], the “proportion of mobile M. hapla J2” value is 1.02. In addition, in test [2], the “proportion of mobile C. elegans dauer larvae” value is 1. Moreover, in test [3], the “proportion of mobile D. dipsaci” value was 1.

Take `Cc1cccc(-c2noc(-c3ccc(C)cc3Cl)n2)c1`: the “proportion of mobile M. hapla J2” value in test [1] was 0.964. Also, the “proportion of mobile C. elegans dauer larvae” value in test [2] is 1. The “proportion of mobile D. dipsaci” value in test [3] was 1.

Turning to `O=C(CSc1nnc(-c2ccccc2Cl)o1)NCc1ccco1`, the “proportion of mobile M. hapla J2” value in test [1] is 0.961. Also, in test [2], the “proportion of mobile C. elegans dauer larvae” value was 1. The “proportion of mobile D. dipsaci” value in test [3] was 1.

For the molecule `COc1ccccc1-c1nc(-c2ccc(Cl)cc2)no1`, in test [1], the “proportion of mobile M. hapla J2” value is 0.934. Also, the “proportion of mobile C. elegans dauer larvae” value in test [2] is 1. Further, the “proportion of mobile D. dipsaci” value in test [3] was 1.

As to `Clc1ccc(-c2nc(-c3ccc4c(c3)OCO4)no2)cc1`, the “proportion of mobile M. hapla J2” value in test [1] was 1.03. In test [2], the “proportion of mobile C. elegans dauer larvae” value is 1. In addition, the “proportion of mobile D. dipsaci” value in test [3] was 1.

`COc1ccc(Cl)cc1-c1noc(COc2ccccc2)n1`: the “proportion of mobile M. hapla J2” value in test [1] was 0.953. In addition, in test [2], the “proportion of mobile C. elegans dauer larvae” value is 1. Further, in test [3], the “proportion of mobile D. dipsaci” value is 1.

Take `Fc1ccc(-c2noc(COc3cccc(Cl)c3)n2)cc1`: the “proportion of mobile M. hapla J2” value in test [1] was 0.908. The “proportion of mobile C. elegans dauer larvae” value in test [2] is 1. Besides, the “proportion of mobile D. dipsaci” value in test [3] is 1.

Turning to `Cc1ccccc1-c1nnc(SCc2ccccc2Cl)o1`, the “proportion of mobile M. hapla J2” value in test [1] was 0.863. The “proportion of mobile C. elegans dauer larvae” value in test [2] is 1. For the same molecule, the “proportion of mobile D. dipsaci” value in test [3] is 1.

For the molecule `COc1ccc(OCc2nc(-c3ccccc3)no2)cc1`, the “proportion of mobile M. hapla J2” value in test [1] was 0.891. In addition, the “proportion of mobile C. elegans dauer larvae” value in test [2] is 1. The “proportion of mobile D. dipsaci” value in test [3] was 1.

As to `COc1ccccc1-c1nc(-c2cccc(Br)c2)no1`, the “proportion of mobile M. hapla J2” value in test [1] was 1.04. Moreover, the “proportion of mobile C. elegans dauer larvae” value in test [2] was 1. The “proportion of mobile D. dipsaci” value in test [3] was 1.

Turning to `Brc1ccc(-c2noc(-c3cccs3)n2)cc1`, the “proportion of mobile M. hapla J2” value in test [1] was 0.884. In addition, in test [2], the “proportion of mobile C. elegans dauer larvae” value was 0.383 (active). Moreover, the “proportion of mobile D. dipsaci” value in test [3] was 1.

In the case of `CCOc1ccccc1-c1nnc(SCC(=O)N2CCC(C)CC2)o1`, in test [1], the “proportion of mobile M. hapla J2” value is 0.856. For the same molecule, the “proportion of mobile C. elegans dauer larvae” value in test [2] was 1. Moreover, the “proportion of mobile D. dipsaci” value in test [3] is 1.

Turning to `Cc1ccc(-c2noc(C3CCCCC3)n2)cc1`, the “proportion of mobile M. hapla J2” value in test [1] is 1.05. For the same molecule, the “proportion of mobile C. elegans dauer larvae” value in test [2] is 1. For the same molecule, the “proportion of mobile D. dipsaci” value in test [3] is 1.

On to `COc1ccc(Cl)cc1-c1noc(-c2cccc(C)c2)n1`, for which the “proportion of mobile M. hapla J2” value in test [1] was 1.05. The “proportion of mobile C. elegans dauer larvae” value in test [2] was 1. The “proportion of mobile D. dipsaci” value in test [3] was 1.

For the molecule `COc1nc(C)ccc1-c1noc(-c2ccc(Cl)cc2)n1`, in test [1], the “proportion of mobile M. hapla J2” value was 0.832. The “proportion of mobile C. elegans dauer larvae” value in test [2] is 1. Further, the “proportion of mobile D. dipsaci” value in test [3] is 1.

`Cc1ccc(-c2noc(-c3ccc(C)cc3C)n2)cc1`: the “proportion of mobile M. hapla J2” value in test [1] is 0.869. Moreover, the “proportion of mobile C. elegans dauer larvae” value in test [2] is 1. Moreover, in test [3], the “proportion of mobile D. dipsaci” value is 1.

`COc1ccc(-c2noc(COc3ccc(Cl)cc3C)n2)cc1`: in test [1], the “proportion of mobile M. hapla J2” value was 0.94. For the same molecule, the “proportion of mobile C. elegans dauer larvae” value in test [2] is 1. The “proportion of mobile D. dipsaci” value in test [3] was 1.

As to `COc1cccc(-c2nc(-c3ccc(Cl)cc3)no2)c1`, in test [1], the “proportion of mobile M. hapla J2” value was 1.04. Also, the “proportion of mobile C. elegans dauer larvae” value in test [2] is 1. The “proportion of mobile D. dipsaci” value in test [3] is 1.

For `Cc1ccccc1OCc1nc(-c2ccc(Cl)cc2)no1`, the “proportion of mobile M. hapla J2” value in test [1] is 1.04. In addition, the “proportion of mobile C. elegans dauer larvae” value in test [2] was 1. Further, the “proportion of mobile D. dipsaci” value in test [3] is 1.

`COc1ccc(-c2nc(-c3ccc(C(F)(F)F)cc3)no2)cc1`: the “proportion of mobile M. hapla J2” value in test [1] was 0.966. In addition, the “proportion of mobile C. elegans dauer larvae” value in test [2] was 1. Further, in test [3], the “proportion of mobile D. dipsaci” value is 1.

Take `Cc1cc(OCc2nc(-c3ccccn3)no2)c(C)cc1Br`: in test [1], the “proportion of mobile M. hapla J2” value was 0.711. The “proportion of mobile C. elegans dauer larvae” value in test [2] is 1. Besides, in test [3], the “proportion of mobile D. dipsaci” value is 1.
